This is a sample that favours compounds with a hit; in the whole collection about 21% have one here.
Cycloheximide cs – counter-screen hit for Shiga toxin inhibitors, cycloheximide; max response, %; 300,000 compounds, 12% hits; cell reporter, cycloheximide protein synthesis inhibition counterscreen; AID 2314; in the data active = max response mostly above about 13%, no sharp cut-off; inactive = mostly below about 14%; note: read at 38.3 µM for the half of the compounds with a filed dose; 0% is about no effect
Pf growth 48h – inhibits P. falciparum growth in the first generation, 48 h; P. falciparum luciferase growth in erythrocytes, 48 h; Potency, µM (titrated, usually from 28.7 µM), for inactives: top-dose activity change, negative = inhibition, usual class: inhibitors; 310,000 compounds, 5.9% hits; note: potency is the fitted concentration of half-maximal effect; % is set by controls: 0 for no effect and ±100 for the full control effect
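Luciferase-expressing parasites in RBCs, 2% Hct / 0.1% parasitemia final; RPMI 1640 + 0.5% Albumax; 37 C, 5% CO2, one generation; luminescence read-out, lower signal = inhibition.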
AMA1-RON2 inh – AMA1-RON2 (P. falciparum) interaction inhibition | AlphaScreen AMA1-biotinylated RON2 peptide binding | Potency, µM (highest dose often 58.2 µM), for inactives: at the highest dose activity change, negative = inhibition, hits mostly inhibitors | 360,000 compounds, 0.2% hits;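 note: potency is the fitted concentration of half-maximal effect; 0% = vehicle wells and -100% = peptide control; nearly all actives have a fitted effect of over 45% in size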
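AMA1 (3D7) with his tag at 25 nM final met compounds first, then biotinylated RON2 peptide at 25 nM; detection used donor plus acceptor beads, 10 µg/mL apiece, read by AlphaScreen after 30 min at room temperature.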
Pf growth 96h – inhibits malaria parasite growth, 96 h | P. falciparum luciferase reporter growth, 96 h | Potency, µM (top dose mostly 28.7 µM), inactives show at the top dose activity change, negative = inhibition, most hits filed as inhibitors | 320,000 compounds, 6.9% hits | AID 504834; note: potency is the fitted concentration of half-maximal effect; % is set by controls: 0 for no effect and ±100 for the full control effect
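P. falciparum expressing integrated firefly luciferase, in erythrocytes at 2% hematocrit, 0.05% parasitemia, incubated with compounds 96 h at 37 C, 5% CO2. Growth inhibition read as loss of luminescence; two-generation exposure targets delayed-death apicoplast inhibitors.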
Shiga inhibitor – blocks Shiga toxin action in Vero cells. 290,000 compounds, 9.2% hits. Vero cells, Shiga toxin protein synthesis inhibition reporter. inhibition, % at 38.7 µM; in the data active = inhibition mostly above about 28%, no sharp cut-off; inactive = mostly below about 43%; note: 0% is about no effect
HCV inh – blocks hepatitis C virus | Huh7.5.1 HCVcc-Cre infection, luciferase reporter, 44 h | Potency, µM (series often up to 41.8 µM), without a hit: top-dose activity change, negative = inhibition, hits mostly inhibitors | 340,000 compounds, 3.4% hits | AID 651820; note: potency is the fitted concentration of half-maximal effect; % is set by controls: 0 for no effect and ±100 for the full control effect
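Seed cells (1,000/well) for 4 h; treat with compound and infect with HCVcc-Cre, moi about 0.5. Incubate 44 h, then detect luciferase activity.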
Starred values were filed as active, the others as inactive. Unless noted, calls come from the whole dose curve; as a rule, active = well fitted curve in the direction sought with a large enough effect; inconclusive = small, poorly fitted or top-dose-only effect, or another doubt; inactive = no such curve, though single readings can be large; an effect the other way counts as inactive or inconclusive.

For O=C(c1cc2ccccc2oc1=O)N(Cc1ccco1)Cc1cccs1 the results were Cycloheximide cs 17*, Pf growth 48h -2%, AMA1-RON2 inh -3%, Pf growth 96h 3%, Shiga inhibitor 20 and HCV inh -1%.
`CCC(=O)Nc1ccc(N/C(N)=N/c2nc(C)cc(C)n2)cc1` gave Cycloheximide cs 0, Pf growth 48h -4%, AMA1-RON2 inh 4%, Pf growth 96h inconclusive, Shiga inhibitor 19 and HCV inh inconclusive.
O=C(COC(=O)C1CC1)NCc1ccccc1Cl was read as Cycloheximide cs 16*, Pf growth 48h 25%, AMA1-RON2 inh 6%, Shiga inhibitor 29 and HCV inh 3%.
N#Cc1ccccc1S(=O)(=O)N1CCN(CC(O)c2ccccc2)CC1 (centres undefined) was read as Cycloheximide cs 10, Pf growth 48h inconclusive, AMA1-RON2 inh 1%, Pf growth 96h inconclusive, Shiga inhibitor -6 and HCV inh 8%.
Screening CC(C)CCNC(=O)CN(C(=O)CCC(=O)Nc1ccccn1)c1ccc2c(c1)OCO2 returned Cycloheximide cs -2, Pf growth 48h 33%, AMA1-RON2 inh 6%, Pf growth 96h 37%, Shiga inhibitor -2 and HCV inh 28%.
`O=C(N/N=C/c1ccccc1OCC(=O)N1CCCC1)C(=O)Nc1ccccc1F` gave Cycloheximide cs 33*, Pf growth 48h 48%, AMA1-RON2 inh 35%, Pf growth 96h 48%, Shiga inhibitor active and HCV inh 3%.
Screening C=CCN(c1ccccc1)S(=O)(=O)c1ccc2[nH]cc(C(=O)NCCOC)c(=O)c2c1 returned Cycloheximide cs -2, Pf growth 48h inconclusive, AMA1-RON2 inh -1%, Pf growth 96h 4.7µM*, Shiga inhibitor -6 and HCV inh inconclusive.
`O=C(COc1ccc(S(=O)(=O)N2CCc3ccccc32)cc1Cl)NCc1ccccn1` gave Cycloheximide cs -3, Pf growth 48h inconclusive, AMA1-RON2 inh 32%, Shiga inhibitor -11 and HCV inh -10%.
`O=C(Cc1cccc(NC(=O)C2CCCN(C(=O)C3CCC3)C2)c1)Nc1cccc(C(=O)N2CCCC2)c1` (centres undefined) gave Pf growth 48h inconclusive, AMA1-RON2 inh -15%, Pf growth 96h 2.3µM* and HCV inh inconclusive.
For O=C(CCCc1cccs1)Nc1ccc2c(c1)OCO2 the results were Cycloheximide cs 31*, Pf growth 48h 364%, AMA1-RON2 inh -15%, Pf growth 96h 385%, Shiga inhibitor 89* and HCV inh 1%.
`Fc1cccc(/C=N/NC(=S)Nc2ccccc2Cl)c1` gave Cycloheximide cs 36*, Pf growth 48h 101%, AMA1-RON2 inh 114%, Pf growth 96h 221%, Shiga inhibitor 31 and HCV inh inconclusive.
`Nc1c(Br)cc(Br)c2cccnc12` gave Cycloheximide cs -7 and Shiga inhibitor -8.
Screening Cc1ccc2[nH]c(C(=O)Nc3ccc(F)cc3)cc2c1 returned Cycloheximide cs 22*, Pf growth 48h -11%, AMA1-RON2 inh -2%, Pf growth 96h 8.3µM* and HCV inh -23%.
O=[N+]([O-])c1ccc(SCc2ccncc2)nc1 was read as Cycloheximide cs -3, Pf growth 48h -3%, AMA1-RON2 inh 2%, Pf growth 96h 7%, Shiga inhibitor -4 and HCV inh 19%.
For Cc1c(NC(=O)C(C)OC(=O)/C=C/c2ccc3c(c2)OCO3)c(=O)n(-c2ccccc2)n1C (centres undefined) the results were Cycloheximide cs 37*, Pf growth 48h 8%, AMA1-RON2 inh 0%, Pf growth 96h inconclusive, Shiga inhibitor 89* and HCV inh -14%.
For Cc1cccnc1NC(=O)CCC(=O)c1cccs1 the results were Pf growth 48h -12%, AMA1-RON2 inh -3%, Pf growth 96h -11% and HCV inh 15%.
For CCOC(=O)C1(CCc2ccccc2)CCN(C(=O)CCn2cnnn2)CC1 the results were Cycloheximide cs 12*, Pf growth 48h 15%, AMA1-RON2 inh 0%, Pf growth 96h 0%, Shiga inhibitor 21 and HCV inh 8%.
Screening CC(C)(C(=O)N1CCC1(C)C(=O)NS(=O)(=O)c1cccc(Cl)c1)c1ccccc1 (centres undefined) returned AMA1-RON2 inh 8%.
CCN(CC(=O)Nc1ccc(NC(C)=O)cc1)C(=O)c1cc(-c2ccccc2Cl)nc2ccccc12 was read as AMA1-RON2 inh -6% and HCV inh -16%.
Fc1ccc(CSc2nc3ncccc3[nH]2)cc1 was read as Cycloheximide cs 30*, Pf growth 48h inconclusive, AMA1-RON2 inh 4%, Shiga inhibitor 71* and HCV inh -4%.
`C#CCOc1c(/C=C\c2nc(O)c([N+](=O)[O-])c(=O)[nH]2)cc(Br)cc1OC` gave Cycloheximide cs -3, Pf growth 48h 5.2µM*, AMA1-RON2 inh -3%, Pf growth 96h inconclusive and HCV inh 10%.
Screening CC1=CC(=O)Nc2ncccc2O1 returned AMA1-RON2 inh 64%.
For O=C(NNC(=O)c1ccc2nc[nH]c2c1)c1ccccc1 the results were Pf growth 48h 71%, AMA1-RON2 inh -7%, Pf growth 96h 81% and HCV inh -1%.
For Cc1cc(C(=O)Nc2cccc(O)c2)co1 the results were Cycloheximide cs 32*, Pf growth 48h 78%, AMA1-RON2 inh -6%, Pf growth 96h inconclusive, Shiga inhibitor 74 and HCV inh 12%.
`Nc1c(-c2ccc(F)c(F)c2)nc2ncccn12` gave AMA1-RON2 inh 5%.
Screening CC(C)(C)[C@@H]1CCC(=O)N(CC[C@H](N=[N+]=[N-])c2ccccc2)CC1 returned Cycloheximide cs 13*, Pf growth 48h inconclusive, AMA1-RON2 inh -5%, Pf growth 96h inconclusive, Shiga inhibitor 33* and HCV inh inconclusive.

Compound activity: PubChem BioAssay, National Center for Advancing Translational Sciences (NCATS)
